High-throughput results (PubChem BioAssay)
Sampled rows, rich in hits. Any-hit rate of the full collection: about 19%.
HT1080 IDH1KD tx = qHTS for induction of synthetic lethality in tumor cells producing 2HG: qHTS for the HT-1080-IDH1KD cell line | HT-1080 IDH1 knockdown viability, ATP luminescence, 48 h | Potency, µM (titrated, usually from 46.1 µM), for inactives: top-dose activity, negative = toxicity, most hits filed as cytotoxic | 2% of 360,000 active;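 note: potency is the fitted concentration of half-maximal effect; 0% = DMSO wells and -100% = cell-free medium wells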
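Using the IDH1-knockdown HT-1080 line run in the same batch and compound series as the NT line, viability after 48 h at 37 °C was determined by CellTiter-Glo luminescence and expressed as % activity.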
IL-1B inflam inh = qHTS for Inhibitors of Inflammasome Signaling: IL-1-beta AlphaLISA Primary Screen; activity change, % at 57.5 µM; 4.7% of 360,000 active; THP-1 LPS/ATP IL-1B secretion, AlphaLISA, 16 h; hits give low values; in the data active = activity change below about -50%; inconclusive = mostly about -30% to -49%
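THP-1 cells pretreated 1 hr with compounds (up to 57.5 uM final), then stimulated with LPS (250 ng/mL final) plus ATP (1.25 mM final); secreted IL-1B measured by AlphaLISA after 16 hr, decreased signal indicating inhibition.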
DT40 TDP1 no CPT = qHTS for Inhibitors of human tyrosyl-DNA phosphodiesterase 1 (TDP1): qHTS in cells in absence of CPT; 15% of 420,000 active; DT40 Tdp1-/- hTDP1 cells, no CPT, ATP luminescence, 48 h; Potency, µM (highest dose often 46.2 µM), without a hit: at the top dose activity change, negative = growth inhibition, usual class: inhibitors; AID 686978, 2013; note: potency is the fitted concentration of half-maximal effect; nearly all actives have a fitted effect of over 55% in size
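Growth kinetics read by CellTiter-Glo luminescence after ≥48 hr at 37 °C. Cells: DT40 Tdp1-/- stably carrying human TDP1, 400 per well, compound exposure in the absence of CPT (DMSO vehicle).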
DT40 TDP1 CPT = qHTS for Inhibitors of human tyrosyl-DNA phosphodiesterase 1 (TDP1): qHTS in cells in presence of CPT; 12% of 420,000 active; Potency, µM (highest dose often 46.2 µM), for inactives: at the top dose activity change, negative = growth inhibition, actives largely listed as inhibitors; chicken DT40 Tdp1-/-;hTDP1 cells + 20 nM CPT, ATP luminescence, 48 h; note: potency is the fitted concentration of half-maximal effect; nearly all actives have a fitted effect of over 55% in size
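Chicken DT40 Tdp1-/- cells stably complemented with human TDP1 were seeded at 400 cells/well in medium containing 20 nM camptothecin, exposed to pin-transferred compounds, and grown at 37 °C for at least 48 hr. Viability was read as ATP luminescence.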
HT1080NT lethal = qHTS for induction of synthetic lethality in tumor cells producing 2HG: qHTS for the HT-1080-NT fibrosarcoma cell line | Potency, µM (highest dose often 46.1 µM), for inactives: at the top dose activity, negative = less viability, most hits filed as cytotoxic | HT-1080-NT fibrosarcoma viability, CellTiter-Glo ATP luminescence, 48 h | 1.6% of 360,000 active;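 note: NT is the 2HG producing partner of a matched IDH1 knockdown line; potency is the fitted concentration of half-maximal effect; 0% = DMSO-treated cells and -100% = media-only wells without cells; nearly all actives have a fitted effect of over 55% in size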
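Luminescent CellTiter-Glo readout after 48 hours of compound exposure at 37 degrees C defined viability of HT-1080-NT cells. Activity was normalized to DMSO wells and cell-free media wells; concentration-response curves were fitted and assigned curve classes.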
* = called active by the depositor; i = inactive; u = inconclusive; x = no result given; [ ] = dose if it differs, or a comment. Unless noted, calls come from the whole dose curve; as a rule, active = well fitted curve in the direction sought with a large enough effect; inconclusive = small, poorly fitted or top-dose-only effect, or another doubt; inactive = no such curve, though single readings can be large; an effect the other way counts as inactive or inconclusive. Unless noted, % is set by controls: 0 for no effect and ±100 for the full control effect.

SMILES | HT1080 IDH1KD tx | IL-1B inflam inh | DT40 TDP1 no CPT | DT40 TDP1 CPT | HT1080NT lethal
COc1ccc(C(CC(=O)O)c2cc(OC)c(OC)c(OC)c2)cc1OC (stereo unspecified) | 12.3% | 18.9 | -19.3% | -15.0% | 11.5%
COc1ccc(N2CCN(c3c(S(=O)(=O)c4ccccc4)cnc4ccc(OC)cc34)CC2)cc1 | 2.6% | -9.5 | 18.4µM* | 23.1µM* | -3.6%
COCC(C)NC(=O)Cc1ccc(Cl)cc1 (stereo unspecified) | 10.8% | 10.0 | 12.4% | 12.1% | -0.2%
Cc1ccc(N(C)C2=NC(=O)CS2)cc1Cl | 6.1% | 5.9 | -0.8% | 6.6% | 15.6%
CCOC(=O)c1ccc(CN(Cc2ccc(F)cc2)S(=O)(=O)c2cc(C(=O)Nc3ccccc3CC)ccc2F)cc1 | x | x | -13.5% | u | x
COc1cccc(OC)c1C(=O)Nc1ccc(N2CCN(C(=O)c3cccs3)CC2)cc1 | 0.4% | 0.0 | u | -22.5% | 15.8%
O=C(c1ccco1)N1CCc2[nH]nc(-c3ccc(Cl)cc3)c2C1 | -10.2% | -72.0* | -26.4% | -37.3% | -11.3%
CCOC(=O)c1cc2c(ccn2-c2ccc(F)cc2)n1CC(=O)N(CC)CC | -16.1% | u | 23.1µM* | u | -7.8%
CN(CC(=O)Nc1ccc(F)cc1)C(=O)COC(=O)c1nc(Cl)ccc1Cl | 4.5% | 12.1 | -4.2% | -1.9% | -0.7%
O=C(c1ccco1)N1CCN(C(=O)c2ccc(-c3ccc([N+](=O)[O-])cc3)o2)CC1 | -1.5% | -3.1 | u | 23.1µM* | 6.6%
CCOc1ccccc1C(=O)OCC(=O)Nc1cccc(S(=O)(=O)N2CCCC2)c1 | -0.5% | 26.2 | 20.6µM* | 20.6µM* | -3.1%[9.24 µM]
CC1(C)CC(=O)C=C(/C=C/c2ccccc2)C1 | 21.8% | -22.9 | -16.4% | 23.1µM* | 0.0%
COc1ccc(CC(=O)NC(c2ccccc2)c2ccc(C)cc2)c(OC)c1 (stereo unspecified) | 3.0% | -13.3 | 18.4µM* | u | 17.7%
COc1cc(/C=N/NC(=O)c2cccnc2)ccc1OCC(=O)Nc1ccc(C)cc1 | 0.5% | 13.7 | -23.3% | 18.8% | -11.9%
CCOC(=O)c1[nH]c(C)c(C(=O)OCC(=O)NC(C)c2ccc(F)cc2)c1C (stereo unspecified) | 3.66µM* | 0.0 | 1.16µM* | 1.64µM* | 3.66µM*
CCC(C)[C@H]1CNCCN1CCC12CC3CC(CC(C3)C1)C2 (stereo partly specified) | -12.1% | -61.8* | 11.6µM* | 25.9µM* | u
COc1cccc(NC(=O)NC2CCN(CC(=O)Nc3ccccc3[N+](=O)[O-])CC2)c1 | -8.4% | -19.6 | u | u | -24.1%
c1ccc(-c2noc(-c3ccc4c(c3)OCO4)n2)nc1 | 2.51µM* | 6.4 | 5.17µM* | 5.17µM* | 1.78µM*
CC(C)n1ncc2c(C(=O)Nc3cccc(S(=O)(=O)N(C)C)c3)cc(C3CC3)nc21 | -2.7% | x | 9.2µM* | 18.4µM* | -2.5%
O=C(Cc1cccs1)Nc1ccc(Cl)cc1 | 14.6% | 21.3 | u | -20.4% | 5.2%
COc1cc2c(cc1OC)CN(CC(=O)Nc1ccccc1SC)CC2 | -1.0% | -29.4 | 23.1µM* | u | -20.1%
Cc1csc[n+]1CC(=O)c1ccccc1 | x | x | -12.5% | -17.0% | x
O=C(CCn1c(=O)c2cccn2c2cccnc21)NCCCN1CCN(c2ccc(F)cc2)CC1 | -8.9% | -25.3 | u | -19.1% | -10.2%
CC(=NNc1nc2ccccc2o1)c1ncccn1 | 1.16µM* | -7.2 | 13µM* | -114.9% | u
Nc1ccc2cc3ccc(N)cc3nc2c1 | x | x | 2.66µM* | 5.31µM* | x
SMILES | HT1080 IDH1KD tx | IL-1B inflam inh | DT40 TDP1 no CPT | DT40 TDP1 CPT | HT1080NT lethal
COc1cccc(NC(=O)CN(C)C(=O)/C=C/c2cn(-c3ccccc3)nc2-c2ccc(C)cc2)c1 | -14.4% | u | u | u | -6.4%
O=C(CN1C(=O)CCSc2ccc(S(=O)(=O)N3CCCC3)cc21)NCc1ccccc1Cl | -0.5% | -10.1 | 17.8% | 1.3% | 3.8%
N#CC1=C(N)C(C#N)(C#N)[C@H](c2c(F)cccc2F)[C@H]2CC3(CC=C12)OCCO3 | 10µM* | 39.9 | 16.4µM* | u | u
CCc1nnc2c3ccccc3nc(Nc3cc(C)cc(C)c3)n12 | x | x | 3.66µM* | 6.51µM* | x
COc1cccc(C(C)(O)c2nc(-c3ccccc3)cs2)c1 (stereo unspecified) | u | 5.4 | 18.4µM* | 16.4µM* | u
COc1ccc(CN2CCCC(c3nc(-c4ccncc4)ncc3-c3ccccc3)C2)c(OC)c1OC (stereo unspecified) | x | x | -12.7% | 6.2%[9.04 µM] | x
CCC1CCCCN1C(=O)CSc1nnc(-c2c[nH]c3ccccc23)o1 (stereo unspecified) | -11.9% | -21.4 | u | 20.6µM* | -16.0%
COc1ccc(-c2oc3ncn4nc(COc5ccc(C)cc5)nc4c3c2-c2ccc(OC)cc2)cc1 | x | x | u | -3.4% | x
Cc1ccc(NC(=O)c2nc(S(=O)(=O)Cc3ccc(F)cc3)ncc2Cl)cc1C | x | x | 2.31µM* | 3.66µM* | x
CCc1ccc(NC(=S)N2CCN(S(=O)(=O)c3ccccc3)CC2)cc1 | -5.9% | -16.5 | 17.3% | -26.6% | -0.2%
CC(C)C(=O)Nc1nc2c(c(=O)[nH]1)CCCC2 | 2.0% | -2.7 | -44.0% | -9.8% | 2.5%
CCc1nnc2c(Nc3ccc(Br)c(C)c3)nc3ccccc3n12 | x | x | -6.3% | -15.3% | x
Cc1nc(C(=O)N2CCCC(C(=O)c3cccc(OC(C)C)c3)C2)cs1 (stereo unspecified) | -0.1% | 13.8 | 14.6µM* | 10.3µM* | -3.5%
CCc1ccc(NC(=O)CSc2nc3ccccc3c(=O)n2CCCC(=O)NCCCN2CCOCC2)cc1 | 18.4µM* | -102.9* | u | -2.3% | u
O=C(c1ccccc1)c1nc2ccccc2n(CCCn2c(=O)c(C(=O)c3ccccc3)nc3ccccc32)c1=O | -4.0% | -13.2 | -8.0% | 0.1% | -3.4%
OC1c2c(F)cccc2N=C2CCCCN21 (stereo unspecified) | 7.2% | 41.7 | u | 8.2µM* | 12.1%
COc1ccc(NC(=O)c2nnn(Cc3ccccc3C)c2N)c(OC)c1 | x | x | 6.51µM* | -28.1% | x
CCN(CC(=O)NCc1ccc(Cl)cc1)C(=O)c1ccc(C#N)cc1 | 2.4% | 0.8 | u | 20.6µM* | -0.4%
Oc1cccnc1Sc1cccc(C(F)(F)F)c1 | -12.9% | 11.9 | u | -40.0% | -3.0%
COc1ccc(NC(=O)CSc2cc(C)nc3c(-c4ccccc4)cnn23)cc1 | 5.0% | 20.1 | u | 25.2% | 4.1%
O=C(Nc1ccc2oc(-c3ccncc3)nc2c1)c1ccccc1F | -4.7% | -14.7 | -11.2% | -5.8% | -1.9%
